{
  "source": "ChEMBL document CHEMBL2218924",
  "about": "“A broad activity screen in support of a chemogenomic map for kinase signalling research and drug discovery” (Biochem J, 2013)",
  "data": [
    {"biological_target": "T1, Serine/threonine-protein kinase haspin (Homo sapiens) (UniProt Q8TF76)", "T1 sequence (whole entry)": "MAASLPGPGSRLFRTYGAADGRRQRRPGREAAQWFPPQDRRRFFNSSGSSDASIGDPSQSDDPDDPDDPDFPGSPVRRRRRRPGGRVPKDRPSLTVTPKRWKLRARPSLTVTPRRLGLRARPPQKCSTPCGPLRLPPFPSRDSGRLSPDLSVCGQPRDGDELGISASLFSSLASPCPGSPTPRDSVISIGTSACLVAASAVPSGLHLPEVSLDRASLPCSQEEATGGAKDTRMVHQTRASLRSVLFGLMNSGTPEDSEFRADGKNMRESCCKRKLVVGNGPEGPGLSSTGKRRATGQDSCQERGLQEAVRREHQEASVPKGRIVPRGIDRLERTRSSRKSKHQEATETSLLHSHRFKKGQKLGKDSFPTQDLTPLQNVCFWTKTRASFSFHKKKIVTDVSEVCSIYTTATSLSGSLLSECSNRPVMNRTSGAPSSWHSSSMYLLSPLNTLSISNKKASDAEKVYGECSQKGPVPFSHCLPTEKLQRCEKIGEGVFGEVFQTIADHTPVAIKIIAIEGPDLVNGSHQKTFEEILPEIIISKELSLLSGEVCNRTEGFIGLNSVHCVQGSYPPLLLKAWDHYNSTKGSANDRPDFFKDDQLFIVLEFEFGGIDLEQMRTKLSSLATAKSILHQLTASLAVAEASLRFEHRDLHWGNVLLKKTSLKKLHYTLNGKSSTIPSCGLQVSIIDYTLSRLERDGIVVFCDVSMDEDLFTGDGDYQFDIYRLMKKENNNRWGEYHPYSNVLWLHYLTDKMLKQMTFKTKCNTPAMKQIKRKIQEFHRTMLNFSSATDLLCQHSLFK", "details": "at 10 µM", "units": {"residual activity": "%"}, "values": [
      {"compound": "O=c1cc(N2CCNCC2)oc2c(-c3ccccc3)cccc12", "residual activity": 38},
      {"compound": "CC(C)[C@H](CO)Nc1nc(Nc2cc(N)cc(Cl)c2)c2ncn(C(C)C)c2n1", "residual activity": 20},
      {"compound": "O=C1NC(=O)c2c1c1c3ccccc3[nH]c1n1cncc21", "residual activity": 18},
      {"compound": "Cc1cc(C)c(/C=C2\\C(=O)Nc3ccccc32)[nH]1", "residual activity": 77},
      {"compound": "CC(C)(C)c1nc2c3ccc(F)cc3c3c(=O)[nH]ccc3c2[nH]1", "residual activity": 34},
      {"compound": "Nc1ncnc2c1c(-c1ccc(Oc3ccccc3)cc1)cn2C1CCCC1", "residual activity": 44},
      {"compound": "O=c1cc(N2CCOCC2)oc2c1ccc1ccccc12", "residual activity": 26},
      {"compound": "NC(=O)c1cccc(-c2cc(Nc3ccc(OC(F)(F)F)cc3)ncn2)c1", "residual activity": 65},
      {"compound": "Oc1cccc(-c2nc(N3CCOCC3)c3oc4ncccc4c3n2)c1", "residual activity": 32},
      {"compound": "CC(C)c1nn(-c2c(Cl)cccc2Cl)c2nc(Cc3ccc(OCCO)cc3)[nH]c(=O)c12", "residual activity": 56},
      {"compound": "O=S(=O)(c1cccc2cnccc12)N1CCCNCC1", "residual activity": 8},
      {"compound": "N#C/C(=C1/Nc2ccccc2S1)c1ccnc(NCCc2cccnc2)n1", "residual activity": -2},
      {"compound": "O=C(CCCc1ccc(-c2ccccc2F)cc1)Nc1ccc(O)cc1", "residual activity": 98},
      {"compound": "CC(C)(C)n1nc(Cc2cccc3ccccc23)c2c(N)ncnc21", "residual activity": 16},
      {"compound": "c1ccc(-c2cnc(Nc3ccc(OCCN4CCCC4)cc3)s2)cc1", "residual activity": 51},
      {"compound": "O=C(O)/C=C/c1cc(Br)c(Br)c(Br)c1Br", "residual activity": 71},
      {"compound": "Nc1ncnc2c1cnn2-c1ccccc1", "residual activity": 83},
      {"compound": "COc1ccc2c(c1)c(C1=C(c3c[nH]c4ccccc34)C(=O)NC1=O)cn2CCCN(C)C", "residual activity": 56},
      {"compound": "CCN(CC)CCNC(=O)c1c(C)[nH]c(/C=C2\\C(=O)Nc3ccc(Cl)cc32)c1C", "residual activity": 12},
      {"compound": "CC(C)N(CCC(=O)c1ccc2ccccc2c1)Cc1ccccc1", "residual activity": 66},
      {"compound": "O=C(c1cc2cc(O)ccc2[nH]1)c1cc2cc(O)ccc2[nH]1", "residual activity": 7},
      {"compound": "COc1cc2nccc(Oc3ccc(NC(=S)NC(=O)c4ccccc4C)cc3)c2cc1OC", "residual activity": 35},
      {"compound": "NC(=O)Nc1sc(-c2ccc(F)cc2)cc1C(N)=O", "residual activity": 51},
      {"compound": "O=C(NC(NC(=S)Nc1ccc(F)c([N+](=O)[O-])c1)C(Cl)(Cl)Cl)C(c1ccccc1)c1ccccc1", "note": "(stereo not drawn)", "residual activity": 47},
      {"compound": "CCCCc1c(-c2ccc(OC)cc2)[nH]c2nccnc12", "residual activity": 27},
      {"compound": "CCN1/C(=C/C(C)=O)Sc2ccc(OC)cc21", "residual activity": 4},
      {"compound": "CCCC(=O)Oc1ccc2[nH]c(C(=O)c3cc4ccccc4[nH]3)cc2c1", "residual activity": 99},
      {"compound": "O=C1Nc2ccc(Cl)cc2/C1=C/c1cc(Cl)c(O)c(Cl)c1", "residual activity": 1},
      {"compound": "N#Cc1c(NC(=O)c2cccc3ccccc23)sc2c1CCCC2", "residual activity": 64}
    ]},
    {"biological_target": "Tyrosine-protein kinase HCK (Homo sapiens) (UniProt P08631)", "sequence (P08631 2-526 limits assumed)": "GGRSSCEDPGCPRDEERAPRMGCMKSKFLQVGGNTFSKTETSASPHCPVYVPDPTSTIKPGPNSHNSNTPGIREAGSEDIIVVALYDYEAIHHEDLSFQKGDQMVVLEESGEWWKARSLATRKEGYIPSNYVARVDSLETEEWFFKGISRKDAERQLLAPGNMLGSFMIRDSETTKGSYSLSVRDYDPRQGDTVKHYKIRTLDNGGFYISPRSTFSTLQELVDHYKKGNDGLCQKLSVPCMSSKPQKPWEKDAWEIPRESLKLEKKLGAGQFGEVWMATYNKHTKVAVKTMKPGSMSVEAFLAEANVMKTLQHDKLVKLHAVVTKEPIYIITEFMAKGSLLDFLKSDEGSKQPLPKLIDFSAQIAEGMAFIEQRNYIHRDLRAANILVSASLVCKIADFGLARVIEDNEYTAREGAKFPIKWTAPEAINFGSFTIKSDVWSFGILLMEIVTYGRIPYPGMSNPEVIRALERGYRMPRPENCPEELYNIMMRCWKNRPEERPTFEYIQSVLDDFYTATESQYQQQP", "details": "at 1 µM", "units": {"residual activity": "%"}, "values": [
      {"compound": "O=c1cc(N2CCNCC2)oc2c(-c3ccccc3)cccc12", "residual activity": 79},
      {"compound": "CC(C)[C@H](CO)Nc1nc(Nc2cc(N)cc(Cl)c2)c2ncn(C(C)C)c2n1", "residual activity": 27},
      {"compound": "O=C1NC(=O)c2c1c1c3ccccc3[nH]c1n1cncc21", "residual activity": 54},
      {"compound": "Cc1cc(C)c(/C=C2\\C(=O)Nc3ccccc32)[nH]1", "residual activity": 60},
      {"compound": "CN(C)S(=O)(=O)c1ccc2c(c1)/C(=C/c1cc3c([nH]1)CCCC3)C(=O)N2", "residual activity": 10},
      {"compound": "CC(C)(C)c1nc2c3ccc(F)cc3c3c(=O)[nH]ccc3c2[nH]1", "residual activity": 49},
      {"compound": "Nc1ncnc2c1c(-c1ccc(Oc3ccccc3)cc1)cn2C1CCCC1", "residual activity": 2},
      {"compound": "O=c1cc(N2CCOCC2)oc2c1ccc1ccccc12", "residual activity": 85},
      {"compound": "CC(C)c1nn(-c2c(Cl)cccc2Cl)c2nc(Cc3ccc(OCCO)cc3)[nH]c(=O)c12", "residual activity": 75},
      {"compound": "O=C1C(Cl)=C(N2C(=O)CCC2=O)C(=O)c2ccccc21", "residual activity": 71},
      {"compound": "N#C/C(=C1/Nc2ccccc2S1)c1ccnc(NCCc2cccnc2)n1", "residual activity": 60},
      {"compound": "O=C(CCCc1ccc(-c2ccccc2F)cc1)Nc1ccc(O)cc1", "residual activity": 96},
      {"compound": "CC(C)(C)n1nc(Cc2cccc3ccccc23)c2c(N)ncnc21", "residual activity": 32},
      {"compound": "c1ccc(-c2cnc(Nc3ccc(OCCN4CCCC4)cc3)s2)cc1", "residual activity": 57},
      {"compound": "O=C(O)/C=C/c1cc(Br)c(Br)c(Br)c1Br", "residual activity": 59},
      {"compound": "Nc1ncnc2c1cnn2-c1ccccc1", "residual activity": 83},
      {"compound": "COc1ccc2c(c1)c(C1=C(c3c[nH]c4ccccc34)C(=O)NC1=O)cn2CCCN(C)C", "residual activity": 65},
      {"compound": "CCN(CC)CCNC(=O)c1c(C)[nH]c(/C=C2\\C(=O)Nc3ccc(Cl)cc32)c1C", "residual activity": 13},
      {"compound": "CC(C)N(CCC(=O)c1ccc2ccccc2c1)Cc1ccccc1", "residual activity": 79},
      {"compound": "O=C(c1cc2cc(O)ccc2[nH]1)c1cc2cc(O)ccc2[nH]1", "residual activity": 23},
      {"compound": "COc1cc2nccc(Oc3ccc(NC(=S)NC(=O)c4ccccc4C)cc3)c2cc1OC", "residual activity": 7},
      {"compound": "NC(=O)Nc1sc(-c2ccc(F)cc2)cc1C(N)=O", "residual activity": 24},
      {"compound": "COc1ccc(Cl)cc1NC(=O)Nc1cc(C)nc2ccccc12", "residual activity": 93},
      {"compound": "O=C(NC(NC(=S)Nc1ccc(F)c([N+](=O)[O-])c1)C(Cl)(Cl)Cl)C(c1ccccc1)c1ccccc1", "note": "(stereo not drawn)", "residual activity": 80},
      {"compound": "CCCCc1c(-c2ccc(OC)cc2)[nH]c2nccnc12", "residual activity": 60},
      {"compound": "CCN1/C(=C/C(C)=O)Sc2ccc(OC)cc21", "residual activity": 76},
      {"compound": "CCCC(=O)Oc1ccc2[nH]c(C(=O)c3cc4ccccc4[nH]3)cc2c1", "residual activity": 70},
      {"compound": "O=C1Nc2ccc(Cl)cc2/C1=C/c1cc(Cl)c(O)c(Cl)c1", "residual activity": 61},
      {"compound": "N#Cc1c(NC(=O)c2cccc3ccccc23)sc2c1CCCC2", "residual activity": 63}
    ]}
  ]
}
